Measured values taken from PubChem BioAssay (NCATS).
Records with an inconclusive call do not appear. Where a call stands in place of a potency, no number is given. The source made the active and inactive calls. Unless noted, calls come from the whole dose curve; as a rule, active = well fitted curve in the direction sought with a large enough effect; inconclusive = small, poorly fitted or top-dose-only effect, or another doubt; inactive = no such curve, though single readings can be large; an effect the other way counts as inactive or inconclusive.

Columns and labels:
[1] = Validation of Assay for Modulators of Lamin A Splicing (AID 1459; active = well fitted curve in the direction sought with a large enough effect in the signal ratio; the % refers to the signal ratio;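 note: cells exposed to compound for two days before reading; ratio rise marks activators and ratio drop marks inhibitors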)
How it was run: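 HeLa S3 lamin A-EGFP/DsRed2 stable clone, 600 cells/well, Opti-MEM 2% FBS; compounds by pin tool; 48 hrs, 37 °C/5% CO2; Acumen 488 nm scan, objects 10-100 um; GFP/RFP intensity ratio.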

[2] = qHTS Assay for Lipid Storage Modulators (AID 1519; calls by dose curve); details: Drosophila S3 cells, BODIPY lipid droplet/cell ratio, laser cytometry, cells loaded with oleic acid; for activity change, negative = inhibition: at 57.5 µM (top of the series)
How it was run: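 Cells seeded at 5,000 per well were treated with compounds over a concentration series and loaded with oleic acid (400 uM, as added). Lipid droplet fluorescence (488 nm excitation, 500-530 nm channel) was read by laser-scanning cytometry and normalized to 20 uM Triacsin C.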

[3] = biological target: DNA repair nuclease/redox regulator APEX1 (Homo sapiens) (UniProt P27695); assay: qHTS Validation Assay for Inhibitors of the Human Apurinic/apyrimidinic Endonuclease 1 (APE1) (AID 1705;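 note: TAMRA fluorescence gain over two minutes as APE1 cuts a quenched THF abasic duplex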)
How it was run: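 qHTS, 1536-well. APE1 + cpd 15 min RT → 50 nM TAMRA/BHQ-2 THF-abasic dsDNA substrate → kinetic fluorescence, 3 reads/60 s; delta(read3−read1) = reaction progress. No-enzyme buffer = negative control.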

[4] = Counterscreen for APE1 Inhibitors: Fluorescent Dye Displacement Validation Assay (AID 1707)
How it was run: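 Loss of Thiazole Orange fluorescence marks promiscuous DNA binders. The dye (250 nM) is mixed with 50 nM abasic-site dsDNA in pH7.5 Tris buffer containing MgCl2, then compounds are added and emission is read once.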

[5] = biological target: Endonuclease 4 (Escherichia coli (strain K12)) (UniProt P0A6C1); assay: Counterscreen for APE1 Inhibitors: qHTS Validation Assay for Inhibitors of Endonuclease IV (AID 1708)
How it was run: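 Measured as reaction progress, the fluorescence gain between first and third kinetic reads after adding 50 nM TAMRA/BHQ-2 THF duplex to 2 nM enzyme preincubated 15 min with compound; 2 mM MgCl2, pH 7.5.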

[6] = qHTS for differential inhibitors of proliferation of Plasmodium falciparum line 3D7 (AID 1876); note: potency is the fitted concentration of half-maximal effect
[7] = qHTS for differential inhibitors of proliferation of Plasmodium falciparum line D10 (AID 1877);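 note: parasites grown with compound for 72 h before DNA staining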; note: potency is the fitted concentration of half-maximal effect
[8] = qHTS for differential inhibitors of proliferation of Plasmodium falciparum line W2 (AID 1883); details: Potency: Plasmodium falciparum W2 proliferation inhibition;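 note: parasites grown with compound for 72 h before lysis and staining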; note: potency is the fitted concentration of half-maximal effect
[9] = qHTS for differential inhibitors of proliferation of Plasmodium falciparum line HB3 (AID 1886); details: Potency: Plasmodium falciparum HB3 proliferation inhibition;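 note: parasites grown with compound for 72 h before SYBR Green readout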; note: potency is the fitted concentration of half-maximal effect
[10] = qHTS Assay for Modulators of Human Peripheral Myelin Protein 22 (PMP22) Expression/Activity (AID 1967; active = well fitted curve in the direction sought with a large enough effect in the signal ratio; the % refers to the signal ratio)
How it was run: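 Luminescence ratio of Pmp22 promoter-driven green luciferase to EF-alpha-driven red luciferase, in engineered mouse MSC80 Schwann cells, served as read-out. Compounds were incubated 24h; untreated cells defined 0% Activity; curves were classified by r2, magnitude and activity.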

[11] = biological target: Ferritin light chain (Equus caballus) (UniProt P02791); assay: qHTS Validation Assay for Identification of Novel General Anesthetics (AID 2323)
How it was run: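 Fluorescence at 535 nm (excitation 380 nm) reported loss of 1-AMA binding to horse-spleen apoferritin (10 uM) in PBS with 50% saturated 1-aminoanthracene, after 10 min room-temperature incubation with compound; values from Hill fits of normalized response.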

[12] = biological target: ATP-dependent DNA helicase Q1 (Homo sapiens) (UniProt P46063); assay: qHTS Validation Assay for Inhibitors of RecQ-Like Dna Helicase 1 (RECQ1) (AID 2353)
How it was run: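 RECQ1T1 50 nM; forked duplex (20 bp + 30-nt ss tails) 200 nM, ATP 2 mM final; pH 8.0, 2 mM MgCl2, 2.5 ug/ml poly(dI-dC); 15 min compound preincubation; discontinuous kinetic read over 2 h at RT.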

[13] = biological target: RecQ-like DNA helicase BLM (Homo sapiens) (UniProt P54132); assay: qHTS Validation Assay for Inhibitors of Bloom's syndrome helicase (BLM) (AID 2364)
How it was run: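 BLM 50 nM in 25 mM Tris-HCl pH 8.0, 5 mM NaCl, 2 mM MgCl2, 1 mM DTT, 0.01% Tween-20, 2.5 ug/ml poly(dI-dC); 15 min cpd preinc, RT. Start: 200 nM forked DNA + 2 mM ATP (final). TAMRA read, 2 reads 2 h apart.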

[14] = biological target: alpha-glucosidase (Oryza sativa, rice) (UniProt Q653V4); assay: Counterscreen for Glucocerebrosidase Inhibitors: qHTS Assay for Rice alpha-Glucosidase at pH 5.0 (AID 997)
How it was run: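 Endpoint fluorogenic assay at pH 5.0: compounds (0.7 nM to 77 uM) titrated against 4 nM rice enzyme and 400 uM 4-MU-alpha-glucoside for 20 min at room temperature; NaOH/glycine stop, read ex 365/em 440 nm, Hill-fitted AC50.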

[15] = qHTS for differential inhibitors of proliferation of Plasmodium falciparum line Dd2 (AID 1882); details: Potency: Plasmodium falciparum Dd2 proliferation inhibition; note: nearly all actives have a fitted effect of over 65% in size; note: potency is the fitted concentration of half-maximal effect;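 for activity change, negative = inhibition: compound exposure of 72 h on infected erythrocytes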
How it was run: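 RBC culture, 0.3% parasitemia / 2.5% Hct final; cpd added by pin tool in DMSO; 72 h, 37 C, 5% CO2; lysis buffer + SYBR Green I, o/n RT dark; FI 485/535; norm. to artemisinin 0.29 uM and DMSO.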

[16] = qHTS for differential inhibitors of proliferation of Plasmodium falciparum line 7G8 (AID 1815);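 note: parasite growth measured after three days of incubation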; note: potency is the fitted concentration of half-maximal effect
[17] = qHTS for differential inhibitors of proliferation of Plasmodium falciparum line GB4 (AID 1816); details: Potency: Plasmodium falciparum GB4 proliferation inhibition;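 note: parasite growth measured after 72 h incubation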; note: potency is the fitted concentration of half-maximal effect
[18] = measured here: cell count channel max response
[19] = measured here: lipid channel max response

Sequence of RecQ-like DNA helicase BLM (Homo sapiens) (P54132 whole entry, looked up): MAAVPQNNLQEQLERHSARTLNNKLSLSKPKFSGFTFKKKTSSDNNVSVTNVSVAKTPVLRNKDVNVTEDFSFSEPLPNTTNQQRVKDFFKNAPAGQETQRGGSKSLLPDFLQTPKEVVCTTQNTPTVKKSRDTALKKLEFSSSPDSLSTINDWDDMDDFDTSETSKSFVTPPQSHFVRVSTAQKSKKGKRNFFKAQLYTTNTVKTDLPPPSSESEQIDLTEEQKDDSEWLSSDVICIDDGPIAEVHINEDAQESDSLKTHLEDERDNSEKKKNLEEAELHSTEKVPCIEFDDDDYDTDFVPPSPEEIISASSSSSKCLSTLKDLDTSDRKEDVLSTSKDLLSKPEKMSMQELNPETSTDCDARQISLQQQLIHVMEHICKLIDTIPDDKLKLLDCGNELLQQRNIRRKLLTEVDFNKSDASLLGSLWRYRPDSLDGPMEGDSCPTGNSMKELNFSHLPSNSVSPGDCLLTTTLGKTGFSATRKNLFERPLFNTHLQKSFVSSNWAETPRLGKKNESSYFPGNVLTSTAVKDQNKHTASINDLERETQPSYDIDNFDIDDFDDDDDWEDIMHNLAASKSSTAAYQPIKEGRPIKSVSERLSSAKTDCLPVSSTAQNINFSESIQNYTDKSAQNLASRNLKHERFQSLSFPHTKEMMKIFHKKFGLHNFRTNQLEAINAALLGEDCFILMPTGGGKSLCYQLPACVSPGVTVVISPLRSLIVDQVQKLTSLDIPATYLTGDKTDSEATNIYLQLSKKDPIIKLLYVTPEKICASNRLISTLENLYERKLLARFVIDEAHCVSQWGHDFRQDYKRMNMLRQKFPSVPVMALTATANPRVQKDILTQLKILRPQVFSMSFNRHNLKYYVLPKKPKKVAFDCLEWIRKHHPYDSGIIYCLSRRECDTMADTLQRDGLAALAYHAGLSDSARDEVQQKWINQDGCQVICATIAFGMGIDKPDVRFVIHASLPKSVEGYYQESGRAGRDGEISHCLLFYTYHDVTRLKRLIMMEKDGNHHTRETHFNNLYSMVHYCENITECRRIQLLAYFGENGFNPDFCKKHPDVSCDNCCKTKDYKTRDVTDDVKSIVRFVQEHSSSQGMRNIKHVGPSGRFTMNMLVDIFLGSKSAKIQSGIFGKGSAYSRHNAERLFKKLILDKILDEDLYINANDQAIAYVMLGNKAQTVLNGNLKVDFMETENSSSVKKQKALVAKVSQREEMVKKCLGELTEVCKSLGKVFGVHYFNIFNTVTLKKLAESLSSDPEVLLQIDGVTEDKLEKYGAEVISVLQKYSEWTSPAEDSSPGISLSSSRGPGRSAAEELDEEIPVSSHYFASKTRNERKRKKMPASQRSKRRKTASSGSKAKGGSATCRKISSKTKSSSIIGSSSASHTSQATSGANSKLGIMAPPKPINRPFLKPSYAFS
Sequence of Ferritin light chain (Equus caballus) (P02791 2-175 limits assumed): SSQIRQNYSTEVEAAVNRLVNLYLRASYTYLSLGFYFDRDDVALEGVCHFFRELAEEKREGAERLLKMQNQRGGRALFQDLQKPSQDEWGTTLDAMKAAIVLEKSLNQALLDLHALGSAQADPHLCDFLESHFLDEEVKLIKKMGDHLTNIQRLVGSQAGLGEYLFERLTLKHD
Sequence of ATP-dependent DNA helicase Q1 (Homo sapiens) (P46063 whole entry, looked up): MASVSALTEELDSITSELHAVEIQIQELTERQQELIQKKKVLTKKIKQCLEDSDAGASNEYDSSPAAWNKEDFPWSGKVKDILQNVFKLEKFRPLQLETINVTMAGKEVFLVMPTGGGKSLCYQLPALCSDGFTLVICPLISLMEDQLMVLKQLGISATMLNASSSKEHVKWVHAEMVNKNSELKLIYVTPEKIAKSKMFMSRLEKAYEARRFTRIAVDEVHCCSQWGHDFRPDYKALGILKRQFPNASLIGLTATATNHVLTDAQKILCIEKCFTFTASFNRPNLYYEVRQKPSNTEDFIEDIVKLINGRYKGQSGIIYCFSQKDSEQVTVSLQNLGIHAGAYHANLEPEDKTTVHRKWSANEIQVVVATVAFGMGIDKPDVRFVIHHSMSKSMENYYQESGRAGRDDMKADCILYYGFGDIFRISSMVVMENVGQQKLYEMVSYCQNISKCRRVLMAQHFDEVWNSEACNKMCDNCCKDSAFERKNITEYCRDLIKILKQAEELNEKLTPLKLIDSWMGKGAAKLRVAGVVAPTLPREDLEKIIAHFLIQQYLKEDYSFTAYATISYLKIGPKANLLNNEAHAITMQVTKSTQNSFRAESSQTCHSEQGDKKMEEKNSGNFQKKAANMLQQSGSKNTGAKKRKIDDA
Sequence of DNA repair nuclease/redox regulator APEX1 (Homo sapiens) (P27695 whole entry, looked up): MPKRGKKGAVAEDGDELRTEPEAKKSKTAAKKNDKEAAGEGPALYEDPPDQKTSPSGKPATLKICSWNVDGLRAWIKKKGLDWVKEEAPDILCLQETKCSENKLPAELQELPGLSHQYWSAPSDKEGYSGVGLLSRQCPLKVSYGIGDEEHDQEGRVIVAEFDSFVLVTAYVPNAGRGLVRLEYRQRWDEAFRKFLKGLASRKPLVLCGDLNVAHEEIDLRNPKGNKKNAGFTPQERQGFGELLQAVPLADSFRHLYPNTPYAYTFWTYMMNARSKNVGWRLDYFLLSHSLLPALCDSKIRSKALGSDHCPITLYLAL

| Compound | outcome [1] | activity change, negative = inhibition [2] | max response [2, 18] | max response [2, 19] | Potency [3] | Potency [4] | Potency [5] | Potency [6] | Potency [7] | Potency [8] | Potency [9] | outcome [10] | Potency [11] | Potency [12] | Potency [13] | outcome [14] | Potency [15] | Potency [16] | Potency [17] |
| --- | --- | --- | --- | --- | --- | --- | --- | --- | --- | --- | --- | --- | --- | --- | --- | --- | --- | --- | --- |
| CN(C)CCC(c1ccc(Br)cc1)c1ccccn1 (stereo not given) | inactive | 0.401% (inactive) | 15.4% | 17.8% | inactive | inactive | inactive | inactive | inactive | 0.891 µM (active) | inactive | inactive | inactive | inactive | inactive | – | – | – | – |
| COc1cc(CNC(=O)CCCCCCC(C)C)ccc1O | inactive | 0.247% (inactive) | 14.5% | 14.2% | inactive | inactive | inactive | – | inactive | – | inactive | – | – | inactive | – | inactive | inactive | – | – |
| CSC(N)=NCCC[C@H](N)C(=O)O | inactive | -0.616% (inactive) | 39.8% | 26.3% | inactive | inactive | – | inactive | inactive | inactive | inactive | inactive | inactive | inactive | inactive | – | inactive | inactive | inactive |
| CC(=O)O[C@H]1CC2(C)[C@@H](C[C@@H](O)[C@H]3[C@@]4(C)CC[C@@H](O)[C@@H](C)[C@@H]4CC[C@@]32C)C1=C(CCC=C(C)C)C(=O)O (stereo not given in full) | inactive | 0.469% (inactive) | -5.46% | -5.43% | – | inactive | inactive | – | – | 10 µM (active) | – | inactive | – | inactive | inactive | – | – | 8.91 µM (active) | – |
| N=S(=O)(O)Cc1noc2ccccc12 | inactive | -0.718% (inactive) | 21.5% | 20% | inactive | inactive | – | inactive | inactive | – | inactive | inactive | inactive | inactive | – | – | inactive | – | – |
| COc1cc(C(O)CO)ccc1O (stereo not given) | inactive | -0.467% (inactive) | -50.8% | -49.3% | – | inactive | inactive | inactive | inactive | inactive | inactive | inactive | – | inactive | inactive | – | inactive | inactive | inactive |
| CC(C)NCC(O)COc1ccc(CC(N)=O)cc1 (stereo not given) | inactive | -4.52% (inactive) | -32.1% | -32.6% | inactive | inactive | – | inactive | inactive | inactive | inactive | inactive | inactive | inactive | inactive | – | inactive | inactive | inactive |
| Oc1cc(O)c2c(c1)O[C@H](c1ccc(O)c(O)c1)[C@@H](O)C2 | inactive | 1.15% (inactive) | -12.7% | -13.1% | – | inactive | inactive | inactive | inactive | – | inactive | – | inactive | inactive | – | – | inactive | inactive | inactive |
| NCCNS(=O)(=O)c1cccc2c(Cl)cccc12 | inactive | -0.563% (inactive) | -2.01% | -12.2% | – | inactive | – | 12.6 µM (active) | – | 6.31 µM (active) | – | – | – | inactive | inactive | inactive | – | 7.08 µM (active) | 8.91 µM (active) |
| c1ccc(CN2CCC3(CCCc4ccccc43)CC2)cc1 | inactive | -2.7% (inactive) | -38% | -39.4% | – | inactive | inactive | 10 µM (active) | 12.6 µM (active) | 4.47 µM (active) | 7.94 µM (active) | – | inactive | inactive | – | inactive | 11.2 µM (active) | 5.01 µM (active) | 5.62 µM (active) |
| Cn1cc(C(F)(F)F)nc1-c1ccc(OCC(O)CNCCOc2ccc(O)c(C(N)=O)c2)cc1 (stereo not given) | inactive | – | – | – | inactive | inactive | inactive | 2.82 µM (active) | 3.16 µM (active) | 10 µM (active) | 5.62 µM (active) | – | inactive | inactive | inactive | – | inactive | 12.6 µM (active) | 12.6 µM (active) |
| C=CCn1c(=O)c2c(nc(-c3ccc(S(=O)(=O)O)cc3)n2C)n(C)c1=O | inactive | – | – | – | inactive | inactive | inactive | inactive | inactive | inactive | inactive | inactive | – | – | – | inactive | inactive | inactive | inactive |
